Assay results as given in PubChem BioAssay AID1508602 (The Scripps Research Institute Molecular Screening Center, 2020).
About 6,800 (1%) of roughly 650,000 compounds were called active. No stated cut-off is given here; in the data, active means activation above about 4.9%; inactive means the rest. The entries come from a sample that favours actives as a whole.

These compounds were tested against G-protein coupled receptor 151 (Homo sapiens) (UniProt Q8TDV0) (assay: activators of human GPR151, primary screen, cell-based, PathHunter beta-arrestin, luminescence (AID 1508602;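 further: 0% = median of compound wells and 100% = cells with positive control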)). Details: PathHunter beta-arrestin GPR151 cells, at 11.2 µM, stronger effect = higher value.
Chain of G-protein coupled receptor 151 (Homo sapiens) (Q8TDV0 whole entry, looked up): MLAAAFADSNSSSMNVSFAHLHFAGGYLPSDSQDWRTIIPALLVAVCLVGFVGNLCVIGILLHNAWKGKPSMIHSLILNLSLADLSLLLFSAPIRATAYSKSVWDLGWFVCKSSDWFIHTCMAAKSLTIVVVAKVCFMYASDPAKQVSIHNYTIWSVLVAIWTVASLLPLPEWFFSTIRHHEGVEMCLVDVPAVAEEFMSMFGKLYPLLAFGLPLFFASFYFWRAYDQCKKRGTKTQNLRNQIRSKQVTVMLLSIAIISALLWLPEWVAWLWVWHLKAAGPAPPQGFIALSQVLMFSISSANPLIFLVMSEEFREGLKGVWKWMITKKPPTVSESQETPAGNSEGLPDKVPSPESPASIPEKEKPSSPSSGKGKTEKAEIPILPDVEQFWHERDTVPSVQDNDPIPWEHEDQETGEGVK
With `O=C(CCCOc1ccc(Cl)cc1)NCc1ccco1` the activation was -1.43% (inactive). For `O=C1CCC(=O)NCC(=O)NCCOCCNC(=O)CN1`, the activation was -0.231% (inactive). In the case of `O=C(Nc1ccccc1)c1cnc(N2CCC(N3CCOCC3)CC2)s1`, the activation is reported as -1.62% (inactive). `O=C(NCCOc1ccccc1)c1cnc(N2CCN(c3ccccn3)CC2)s1` was tested, and the activation was 7.58% (active). `COC(=O)C1=CN(Cc2ccc(OC)cc2)C=C(C(=O)OC)C1c1ccc(O)c(OC)c1` was tested, and the activation was 1.75% (inactive). In the case of `Cc1nnc(SCC(=O)NCc2ccccc2)s1`, the activation is reported as 6.39% (active). With `Cc1nc2cc(C(=O)NCc3ccc4c(c3)OCO4)ccc2n1-c1ccc(OCc2ccccc2)cc1` the activation was 9.26% (active). For `COc1ccc(NC(=O)CN(c2cc(OC)ccc2OC)S(C)(=O)=O)c(OC)c1`, the activation was 0.777% (inactive). In the case of `CCCCOc1ccc(S(=O)(=O)NC2CCCCC2)cc1`, the activation is reported as -1.26% (inactive). With `COc1cccc(/C=C2/C(=O)NC(=O)N(c3ccccc3F)C2=O)c1` the activation was 4.98% (active). `COc1ccc2c(=O)c(C(=O)O)c[nH]c2c1` was tested, and the activation was -1.56% (inactive). `O=C1CSC(c2ccccc2Br)N1c1ccc(F)c(Cl)c1` (stereo not given) was tested, and the activation was -1.29% (inactive). In the case of `O=C(NC(=S)Nc1ccc(-c2nc3ncccc3o2)cc1)c1ccc(I)cc1`, the activation is reported as -0.544% (inactive). For `C=CCOc1ccc(/C=C2\C(=O)N(c3ccc([N+](=O)[O-])cc3)N=C2c2ccccc2)cc1`, the activation was -2.33% (inactive). With `COc1ccc(OCCCC(=O)Nc2ccccc2)cc1` the activation was -0.655% (inactive). With `CCCCc1ccc(NC(=O)CN2C(=O)C(C)SC(C)C2=O)cc1` (stereo not given) the activation was 6.11% (active). For `CCOc1ccc(/C=C2N=C(/C=C\c3cccc([N+](=O)[O-])c3)OC/2=O)cc1`, the activation was -1.22% (inactive). For `Cc1nnc(SCC(=O)Nc2cccc(Cl)c2)[nH]c1=O`, the activation was 0.326% (inactive). For `O=C(NCCO)c1cnc(NC2CCN(Cc3ccccc3)CC2)s1`, the activation was 7.19% (active). For `O=C(NC1CCCCCC1)c1ccc(NS(=O)(=O)c2cccs2)cc1`, the activation was 2.64% (inactive). `COc1cccc2c1OCC(CN1CCN(C3CCCCC3)C(CCO)C1)=C2` (stereo not given) was tested, and the activation was 2.61% (inactive). With `C/C(=N\NC(=O)CCC(=O)N/N=C(\C)c1ccc(Cl)cc1)c1ccc(Cl)cc1` the activation was 0.378% (inactive). For `O=C(Nc1nc2c(ccc3ccccc32)s1)c1cccc(Oc2ccccc2)c1`, the activation was 1.27% (inactive). With `Cc1csc(NC(=O)CSc2nnc(Cc3cccn3C)n2-c2ccccc2)n1` the activation was 0.245% (inactive). `COc1ccc([C@H](O)[C@@H]2CCCN(C(=O)OC(C)(C)C)C2)cc1` was tested, and the activation was 0.253% (inactive). In the case of `CCC(CC)C(=O)Nc1cccc(C(=O)N2CCCC2)c1`, the activation is reported as 5.74% (active). For `C=CCNC(=O)C(=O)NCC1OCCCN1S(=O)(=O)c1ccccc1` (stereo not given), the activation was 5.93% (active). `CCOC(=O)c1cc2cc(-c3c(C(=O)OCC)oc4cc(O)cc(O)c4c3=O)ccc2o1` was tested, and the activation was 0.272% (inactive). For `CCC[C@@H]1NC(=O)[C@@H]2C[C@H](NCc3nc(-c4ccc(F)cc4)cs3)CN2C1=O`, the activation was 5.66% (active). With `Cc1ccc(C(C)C)c(OCCN2CCNCC2)c1` the activation was 0.889% (inactive). For `CCOC(=O)c1c(C)oc2c(Br)cc3oc(=O)c(C(=O)CC)cc3c12`, the activation was -0.749% (inactive). `CCOC(=O)CNC(=O)/C(=C\c1ccc2c(c1)OCO2)NC(=O)c1ccccc1OC` was tested, and the activation was 2.88% (inactive). With `O=C(CSc1nnnn1-c1ccc(F)cc1)N1CCc2ccccc21` the activation was -1.53% (inactive). In the case of `COc1ccc(Cl)cc1/C=N/NC(=O)CNc1ccc(C)cc1`, the activation is reported as 0.958% (inactive). In the case of `CN(C)S(=O)(=O)c1cccc(C(=O)N2CCCc3ccccc32)c1`, the activation is reported as 1.08% (inactive). With `N=c1c(C(=O)NCc2cccnc2)cc2c(=O)n3ccccc3nc2n1CCO` the activation was 1.18% (inactive). `COc1ccc(C(=O)COC(=O)c2ccc3ccccc3n2)c(OC)c1` was tested, and the activation was -0.989% (inactive). With `Nc1cccc(N=Cc2c(O)[nH]c(=S)[nH]c2=O)c1` the activation was -0.879% (inactive). `Nc1nc(SCc2cccc3ccccc23)c2[nH]cnc2n1` was tested, and the activation was -0.0695% (inactive). With `Cc1ccc(NC(=O)CSc2nc3cc4c(cc3cc2C#N)OCCO4)cc1` the activation was -1.17% (inactive). In the case of `O=C(Nc1ccccc1)c1cnc(NCCN2CCOCC2)s1`, the activation is reported as -2.52% (inactive). `COc1ccc2c(c1)C(Cc1csc(C)n1)(c1ccc(F)cc1)C(=O)N2` (stereo not given) was tested, and the activation was 0.748% (inactive). In the case of `COc1ccc(CCNC(=S)NCc2cc(C)n(C)n2)cc1OC`, the activation is reported as 14.1% (active). With `CCN(CC)C(=O)C1CCCN(c2ncc(C)c(Nc3ccc(N4CCOCC4)cc3)n2)C1` (stereo not given) the activation was 0.13% (inactive). In the case of `Cc1c2cnn(-c3ccccc3)c(=O)c2c(C)n1CCCC(=O)N1CCN(C)CC1`, the activation is reported as 0.178% (inactive). In the case of `Cc1cccc(-n2nc3c(c2NC(=O)C2CCCC2)CS(=O)(=O)C3)c1C`, the activation is reported as -1.12% (inactive). In the case of `CCOc1ccc(C2=C(C(=O)CC)Sc3nnc(CC)n3N2C(=O)CC)cc1`, the activation is reported as -0.342% (inactive). In the case of `CCc1ccc(-c2nc(CSCC(=O)NC(C)(C)C)c(C)o2)cc1`, the activation is reported as -0.321% (inactive). `COc1ccc(CCN(C(C)=O)C2CC(=O)N(c3ccc(Cl)cc3)C2=O)cc1` (stereo not given) was tested, and the activation was 2.31% (inactive). With `COP(=O)(OC)C(OC(=O)NC(=O)C(Cl)(Cl)Cl)c1ccccc1` (stereo not given) the activation was 0.583% (inactive). In the case of `CCCn1c(=O)c2c(nc3n(-c4ccc(C)cc4)c(C)c(C)n23)n(C)c1=O`, the activation is reported as 3.26% (inactive). With `COc1ccc([N+](=O)[O-])cc1N1C(=O)c2ccc(-c3nc4ccccc4c(=O)o3)cc2C1=O` the activation was 2.31% (inactive). In the case of `NC(=O)c1c(NC(=O)CN(C(=O)c2ccco2)C2CCCC2)sc2c1CCCC2`, the activation is reported as 3.42% (inactive). `O=C(Nc1ccccc1)c1ccc2nc(Br)sc2c1` was tested, and the activation was -4.09% (inactive). With `COCCn1nnnc1C(c1cc2c(C)cc(C)cc2[nH]c1=O)N1CCCC(C)C1` (stereo not given) the activation was 0.229% (inactive).
